Laboratory results published in PubChem BioAssay (NCI).
This is part of a sample that, as a whole, favours compounds with a hit. Of some 83,000 tested, about 20% had one in any assay.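 Single-concentration screen, 48 h exposure, 96-well plates. Endpoint: percent growth. Below 10 = active.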 Calls of active or inactive are those of the source.

Legend:
Assay in all cases: NCI-60 one-dose screen, 48 h (100 = growth as untreated, 0 = no growth, -100 = all killed)
Conditions in all cases: 10 µM unless noted
[1] = test system: SK-MEL-2 melanoma
[2] = test system: EKVX NSCLC
[3] = test system: SN12C renal
[4] = test system: UO-31 renal
[5] = test system: TK-10 renal
[6] = test system: CAKI-1 renal
[7] = test system: A498 renal
[8] = test system: CCRF-CEM leukemia
[9] = test system: MOLT-4 leukemia
[10] = test system: SR leukemia
[11] = test system: RPMI-8226 leukemia
[12] = test system: OVCAR-8 ovarian
[13] = test system: OVCAR-5 ovarian
[14] = test system: OVCAR-4 ovarian
[15] = test system: SK-OV-3 ovarian
[16] = test system: IGROV1 ovarian
[17] = test system: HS 578T breast
[18] = test system: OVCAR-3 ovarian
[19] = test system: NCI/ADR-RES ovarian
[20] = test system: ACHN renal

Measured: growth

COc1cc(-c2nc3sccn3c2-c2ccnc(S(C)(=O)=O)n2)ccc1F
inactive: [1] 96% | [2] 87.3% | [3] 88.7% | [4] 85.2% | [5] 120% | [6] 85.2% | [7] 95.1% | [8] 92.1% | [9] 83.5% | [10] 86.3% | [11] 91.9% | [12] 98.3% | [13] 98.3% | [14] 98.2% | [15] 113% | [16] 98.1% | [17] 101%

O=C(O)c1ccc(-n2cc(CNc3cc(F)c(F)c(F)c3)c(-c3ccc(F)cc3)n2)cc1
inactive: [1] 78.7% | [2] 85.6% | [3] 91.9% | [4] 77.4% | [5] 150% | [8] 82.7% | [9] 74.2% | [10] 78.1% | [11] 76.3% | [12] 83.9% | [13] 108% | [14] 95.5% | [15] 116% | [16] 91.9% | [18] 96.3% | [17] 97.5% | [19] 97.8%

CCNC(=O)N1CCc2cc(OC)c(OCCc3ccc(OC)nc3)cc2C1c1ccc(OC)cc1C (configuration not stated)
inactive: [1] 30.1% | [2] 61.8% | [3] 44.8% | [4] 40.3% | [5] 59.9% | [6] 33.7% | [7] 14.1% | [9] 25.8% | [10] 10.9% | [11] 31.4% | [12] 42.4% | [13] 51% | [14] 67.1% | [15] 54.6% | [16] 33.8% | [17] 29.8% | [19] 23.5%

C=C(C=O)[C@@H]1CC[C@]2(CO)CC[C@]3(C)[C@H](CC[C@@H]4[C@@]5(C)CCCNC(C)(C)[C@@H]5CC[C@]43C)[C@@H]12
active: [8] 2.49% | [10] 3.73% | [18] 3.49%
inactive: [1] 99.5% | [2] 88.2% | [3] 54.6% | [4] 78.3% | [5] 125% | [6] 67.5% | [9] 28% | [12] 50.8% | [13] 88.7% | [14] 87% | [15] 104% | [16] 52.8% | [17] 71.8% | [19] 65.3%

O=S(=O)(NCCCNc1nccc(-c2[nH]c(-c3ccccc3)nc2-c2ccc(Cl)c(O)c2)n1)c1cccc2ccccc12
inactive: [2] 46.2% | [3] 24% | [4] 20.2% | [5] 49.7% | [6] 39.5% | [7] 71.9% | [8] 20% | [9] 18.7% | [10] 17.8% | [12] 27.1% | [13] 67.1% | [14] 56.9% | [15] 68.5% | [18] 18.7% | [17] 44%
active: [1] -4.81% | [11] 9.64%

C#Cc1nc(C(C)=O)cs1
inactive: [1] 111% | [2] 103% | [3] 102% | [4] 90.1% | [5] 104% | [6] 87.2% | [7] 106% | [8] 96.9% | [9] 101% | [10] 99.6% | [11] 92.5% | [12] 105% | [13] 107% | [14] 105% | [15] 93% | [18] 112% | [17] 104% | [19] 103%

CCCCCc1ccc(S(=O)(=O)Nc2cc(-c3csc(NC(=O)CN4CCN(C)CC4)n3)ccc2OC)cc1
active: [4] -92.7% | [20] 3.55% | [6] -15.5% | [8] 2.18% | [9] -5.31% | [10] -20.3% | [11] -27% | [18] -19.4% | [17] -30.3%
inactive: [1] 73.6% | [3] 11.8% | [5] 103% | [7] 75.2% | [12] 50.8% | [13] 62.4% | [14] 41.8% | [15] 73.4% | [16] 14.2% | [19] 41.9%

N#Cc1cnc2ccc(-c3cnc(N)nc3)cc2c1N1CCc2cc(F)c(Cl)cc21
inactive: [3] 15% | [12] 12% | [13] 19.8% | [14] 12.3%
active: [1] -32.5% | [2] -7.03% | [4] -6.05% | [5] -20.5% | [6] 5.2% | [7] -49.7% | [9] 0.22% | [10] 8.58% | [11] -16.9% | [15] 0.148% | [16] -44.6% | [18] 8.88% | [17] -22.5%

O=C(CSc1nc2ccccc2c(=O)n1-c1ccc(Cl)cc1)N/N=C/c1ccc(N2CCCCC2)cc1
inactive: [1] 99.5% | [2] 82.1% | [3] 62.4% | [4] 53% | [5] 103% | [7] 78.5% | [8] 87% | [9] 92% | [10] 74.8% | [11] 100% | [12] 65.3% | [13] 76.9% | [14] 58.6% | [15] 30.1% | [16] 55.5% | [18] 32.8% | [17] 37.9% | [19] 39.9%

C=C(C)[C@@H]1CC[C@]2(COP(=O)(OCC)OCC)CC[C@]3(C)[C@H](CC[C@@H]4[C@@]5(C)CCCNC(C)(C)[C@@H]5CC[C@]43C)[C@@H]12
inactive: [1] 92.7% | [2] 40.4% | [3] 46.6% | [4] 30.9% | [5] 58.9% | [6] 29.1% | [7] 55% | [12] 55.4% | [13] 58.6% | [14] 23.5% | [15] 103% | [18] 54% | [17] 52.9% | [19] 27.6%
active: [9] -29.8% | [10] -51.4% | [11] -46.6% | [16] 6.74%

CNC(=O)c1c(NC(=O)c2cccc(C(F)(F)F)c2F)sc2c1CCC(=O)C2
inactive: [2] 13.1% | [3] 10% | [5] 34.6% | [8] 13.6% | [10] 20% | [12] 16.8% | [18] 12.5%
active: [1] 8.04% | [4] -29.2% | [6] -30.6% | [7] -1.35% | [9] 7.37% | [11] -0.669% | [13] 4.83% | [14] 8.78% | [15] 4.35% | [17] 8.98% | [19] 7.77%

CCCSc1nc(Nc2ccc(/C(C)=N\NC(N)=S)cc2)c(C#N)c(-c2ccccc2)n1
inactive: [1] 87.9% | [2] 74.4% | [3] 77.9% | [4] 46.9% | [5] 95% | [6] 48.1% | [7] 102% | [8] 69.3% | [9] 52.8% | [10] 57.1% | [11] 67.5% | [12] 56% | [13] 85.5% | [14] 58.7% | [15] 125% | [16] 86.9% | [18] 31.4% | [17] 62.5% | [19] 53.5%

COc1cc2c(cc1OC)C(Sc1ccc(F)cc1)c1c(nc(N)c(C#N)c1N)O2 (configuration not stated)
active: [1] -6.24% | [2] -86.6% | [3] -86.5% | [4] -98.1% | [5] -30.1% | [6] -58.4% | [7] -42.8% | [8] -13.6% | [9] 0.279% | [11] -28% | [12] -15% | [13] -88.2% | [14] -66.1% | [15] -21.6% | [16] -85.7% | [18] -58.9% | [17] -4.38% | [19] -46.4%

CCNC(=O)N1CCc2cc(OC)c(OCCc3ccc(OC)nc3)cc2C1c1ccc(C)cc1C (configuration not stated)
active: [1] 1.68% | [7] -12.2% | [10] 7.67% | [11] 9.18% | [17] -2.81% | [19] 7.35%
inactive: [2] 39.3% | [3] 30.5% | [4] 28.5% | [5] 44.8% | [6] 18.1% | [8] 27% | [9] 22.6% | [12] 15.5% | [13] 31.4% | [14] 52.5% | [15] 54% | [16] 17.2%

O=S(=O)(NCCCNc1nccc(-c2[nH]c(-c3ccccc3)nc2-c2ccc(Cl)c(O)c2)n1)c1cccc(F)c1
inactive: [1] 18.5% | [3] 68.2% | [4] 56.6% | [5] 98.2% | [20] 57.2% | [6] 56.1% | [7] 101% | [8] 32.9% | [9] 40.3% | [10] 39.4% | [11] 41.1% | [12] 50.1% | [13] 85.4% | [14] 71.8% | [15] 105% | [16] 57.9% | [18] 60.3% | [17] 96.2% | [19] 73.2%
